The text below walks through data of PubChem BioAssay AID1578 (Sanford-Burnham Center for Chemical Genomics, 2009).

Out of some 290,000 compounds screened, about 3,000 (1%) were called active. Cut-off read from the data, not from the text of the source: active = inhibition mostly above about 36% (no sharp cut-off); inactive = mostly below about 34%. Shown is part of a subset that was picked to be rich in actives.

The inhibition is the drop in the measured response relative to a control, in per cent.

The nature of this assay: NOD1 signaling inhibitors, primary screen, cell-based, luminescence, uHTS (AID 1578).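 Note: HEK-293T reporter cells stimulated with the NOD1 agonist gamma-tri-DAP.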 Particulars: NOD1-driven NF-kB luciferase reporter cells, at 4 µM, stronger effect = higher value. (In a reporter assay the amount or activity of a reporter protein is the signal.)
With `CC(C)Cc1ccc(C(C)C(=O)O)cc1` (stereo unspecified), the inhibition was -13.2% (inactive).

Take `C=C1C(C(=O)Nc2ccc(F)cc2)C1C(=O)Nc1ccc(F)cc1` (stereo unspecified): the inhibition is 3.1% (inactive).

Take `CC1CCCCN1C(=O)C(=O)c1cn(CC(=O)N2CCCCCC2)c2ccccc12` (stereo unspecified): the inhibition is -20.8% (inactive).

For the compound `CSc1ccc(/C=N/Nc2ccc(Cl)c(C(=O)O)c2)cc1`, the inhibition was -22.8% (inactive).

As to `Cc1cccc(/C=N/Nc2ccc3ccccc3n2)c1`, the inhibition was 63.5% (active).

As to `COC(=O)c1ccc(/C=N/NC(=O)c2ccc3nc[nH]c3c2)cc1`, the inhibition was -10.6% (inactive).

Turning to `CC(C)CCn1c(O)c(N=NC(=O)c2ccco2)c2ccccc21`, the inhibition was 24.4% (inactive).

On to `CCNC(=S)N/N=C1\C(=O)c2cccc3cccc1c23`, for which the inhibition is 47.8% (inactive).

With `CCNC(=S)Nc1cccc(F)c1C`, the inhibition was -29.3% (inactive).

For the compound `Cc1cc(C)cc(NC(=O)c2ccc(CSc3nnnn3C)cc2)c1`, the inhibition was -44.7% (inactive).

Regarding `Cc1cc(C)nc(SCc2nnc(SCC(=O)Nc3c(C)cccc3C)o2)n1`, the inhibition is -14% (inactive).

Regarding `CCC(=O)Nc1nc2ccccc2n1Cc1ccc(Cl)cc1`, the inhibition was 101% (active).

Turning to `CC(=O)Nc1ccc(OCc2nnc(-c3ccc(Cl)cc3)o2)cc1`, the inhibition was -27.9% (inactive).

For `CCNc1oc(/C=C/c2ccc(OCC)cc2)nc1C#N`, the inhibition was 64.9% (active).

On to `N#Cc1nc(COc2ccc(Cl)cc2Cl)oc1N1CCN(c2ccccc2)CC1`, for which the inhibition was 21.8% (inactive).

`CC(=O)Nc1ccc(S(=O)(=O)N2CCCC2C(=O)Nc2ccc3c(c2)OCCO3)cc1` (stereo unspecified): the inhibition is -17.3% (inactive).

Take `COc1ccc(NC(=O)CN2CCN(c3c(C)cccc3C)CC2)cc1`: the inhibition was -8.8% (inactive).

On to `CCC(=O)Nc1cccc(-c2cnc3ccccc3n2)c1`, for which the inhibition was -54.6% (inactive).

For `Cc1ccc(S(=O)(=O)c2c(C)cc(C)[nH]c2=O)cc1`, the inhibition was -7.8% (inactive).

Consider `CCc1nnc(NC(=O)CCC(=O)N2CCC(Cc3ccccc3)CC2)s1`, for which the inhibition is -19.4% (inactive).

As to `Cc1nn(-c2ccccc2)c(=S)n1-c1ccccc1`, the inhibition was -7% (inactive).

As for `N#Cc1cc(Cl)c(NCC2CCCO2)cc1C#N` (stereo unspecified), the inhibition was 83.4% (active).

On to `COc1ccccc1S(=O)(=O)c1ccccc1[N+](=O)[O-]`, for which the inhibition is -10.5% (inactive).

In the case of `CCC(CC)=N/N=C/c1c(O)n(CC)c2cc(C3=NNC(=O)CC3)ccc12`, the inhibition is 60.5% (active).

`COc1ccc(CCn2ccc(O)c(Cc3ccc(Cl)cc3Cl)c2=O)cc1OC`: the inhibition is -2.8% (inactive).

On to `O=C(c1cc2cc(Cl)ccc2o1)N1CCCC1`, for which the inhibition is -13% (inactive).

Consider `CN1CCN(C(=O)C2CCCN(S(=O)(=O)c3ccc(F)cc3)C2)CC1` (stereo unspecified), for which the inhibition is -7.3% (inactive).

On to `COc1cccc(NS(=O)(=O)c2cc3c(cc2C)N(C)CCO3)c1`, for which the inhibition is -2.7% (inactive).

As for `CCOc1ccc(Nc2ccnc3cc(Cl)ccc23)cc1`, the inhibition is 5.9% (inactive).

With `CSc1ccccc1NC(=O)C1=CC(c2cccs2)=NS(=O)(=O)N1C`, the inhibition was 3.3% (inactive).

Turning to `O=S(=O)(c1ccc(S(=O)(=O)N2CCC(O)CC2)cc1)N1CCCC1`, the inhibition was 29.3% (inactive).

With `CCc1ccc(-n2nnnc2SCC(=O)Nc2ccc(NC(C)=O)cc2)cc1`, the inhibition is -3.5% (inactive).

On to `CCS(=O)(=O)N1CCN(S(=O)(=O)c2ccc3c(c2)OCCO3)CC1`, for which the inhibition is 24.1% (inactive).

On to `O=c1ccc(-c2ccccc2)n[nH]1`, for which the inhibition is -29% (inactive).

With `COc1ccc(-n2c(Cn3nnc4ccccc43)n[nH]c2=S)cc1`, the inhibition is 12% (inactive).

On to `C=C1CCC[C@]2(C)C[C@H]3OC(=O)C(CNCC(OC)OC)[C@H]3CC12` (stereo partly specified), for which the inhibition is -18% (inactive).

On to `CCCC1C(C#N)=C(N)Oc2n[nH]c(C(C)(C)C)c21` (stereo unspecified), for which the inhibition is -47.4% (inactive).

Regarding `Cc1cc(C(=O)CCl)c(C)n1-c1c(C)n(C)n(-c2ccccc2)c1=O`, the inhibition is 42.5% (active).

Turning to `CCOC(=O)C1=C(CC)Nc2ccccc2N=C1NC(=O)CCNC(C)=O`, the inhibition is -28.2% (inactive).

For `O=C(O)c1[nH]c2ccccc2c1C(c1c(F)cccc1Cl)c1c(C(=O)O)[nH]c2ccccc12`, the inhibition was -43.4% (inactive).

In the case of `Cc1ccc2cccc(OCc3ccccc3)c2n1`, the inhibition is -0.7% (inactive).

Turning to `CCCCNc1c([N+](=O)[O-])c(=O)n(C)c2ccccc12`, the inhibition is -21.6% (inactive).

Regarding `COC(=O)c1cccc(NC(=O)C2COc3ccccc3O2)c1` (stereo unspecified), the inhibition is -42.9% (inactive).

For `Cc1nc(-c2nc(-c3c(C(=O)NN)noc3C)cs2)cs1`, the inhibition is -35.9% (inactive).

Consider `O=C(NCC1CC1)NC(=O)c1c(F)cccc1Cl`, for which the inhibition was -15.8% (inactive).

For `CCCn1nnnc1SCC(=O)N1CCCc2ccccc21`, the inhibition is -20% (inactive).

As for `O=C(O)c1cccc(NC(=S)NCc2ccccc2)c1`, the inhibition was -23.1% (inactive).

For the compound `Cc1ccc(C(=O)/C=C/c2ccc(Br)cc2)o1`, the inhibition was 21% (inactive).

In the case of `O=C(O)c1ccc(N2C(=O)/C(=C/C=C/c3ccccc3)SC2=S)cc1`, the inhibition was -13.7% (inactive).

Regarding `CCCCS(=O)(=O)N1CCN(S(=O)(=O)c2ccc(Cl)s2)CC1`, the inhibition is -11% (inactive).

`COC(=O)Cc1csc(NC(=O)CSc2nnc3ccccn23)n1`: the inhibition is -22.5% (inactive).

Regarding `Cc1ccc2cc3cc(C(=O)NC4CCCCC4)oc3nc2c1`, the inhibition was -36.4% (inactive).

`Cc1ccc2sc(NC(=O)CSc3nc(C)cc(C)c3C#N)nc2c1`: the inhibition was -16.6% (inactive).

Turning to `O=P(c1ccccc1)(c1ccccc1)C1CCCO1` (stereo unspecified), the inhibition was 4.7% (inactive).

In the case of `Cc1ccc(-c2nc3cnccn3c2Nc2c(C)cccc2C)o1`, the inhibition was 71% (active).

For the compound `COc1ccc(CNC(=O)CCSCc2ccccc2C)cc1`, the inhibition is 49.7% (active).

With `CCc1ccc(N/C(SCc2cccc(F)c2)=C(/C#N)C(=O)NCc2ccco2)cc1`, the inhibition was 3.2% (inactive).

For `CCCC(=O)Nc1nc2nc(C)cc(=O)n2[nH]1`, the inhibition was -2.3% (inactive).

`CCC(C)NC(=O)Nc1ccc(Br)cc1` (stereo unspecified): the inhibition is -16% (inactive).

Regarding `COc1ccc(N/C=C/C(=O)c2ccccc2)cc1`, the inhibition is -59% (inactive).

With `COC(=O)c1cn(NC(=O)c2ccc([N+](=O)[O-])cc2Cl)c(=O)c2ccccc12`, the inhibition is -35.6% (inactive).

As to `C/C(=N\NC(=O)c1nnn(-c2nonc2N)c1CSc1ccccc1)c1cccnc1`, the inhibition was -4.5% (inactive).

As for `Cc1cccc(Nc2n[nH]c(C)c2[N+](=O)[O-])c1`, the inhibition was -36.2% (inactive).

`CC1CN(CCOc2ccc([N+](=O)[O-])cc2)CC(C)O1` (stereo unspecified): the inhibition is -4.4% (inactive).

Regarding `Cc1c(C(=O)N2CCN(c3ccccc3)CC2)sc2ncnc(N3CCN(c4ccccn4)CC3)c12`, the inhibition was 27.4% (inactive).

On to `Oc1c(Br)cc(/C=N/n2c(-c3ccccc3)n[nH]c2=S)c(O)c1Br`, for which the inhibition was 28.5% (inactive).

Take `CCOC(=O)C(=Cc1ccc(Br)cc1)C(=O)OCC`: the inhibition was 36.2% (active).

On to `COc1cccc(N(C(=O)c2sc(C)nc2C)C(C(=O)NCC2CCCO2)c2ccccc2)c1` (stereo unspecified), for which the inhibition is -28.5% (inactive).

As for `NS(=O)(=O)c1ccc(CNC(=S)NCc2ccc(F)cc2)cc1`, the inhibition was 14.6% (inactive).

In the case of `CC(C)Nc1nnc(SCC(=O)Nc2ccc(F)cc2)s1`, the inhibition was -8.4% (inactive).

On to `O=C1CC(c2cc(F)ccc2F)c2cc3c(cc2N1)CCC3` (stereo unspecified), for which the inhibition is 64.2% (active).

As to `COC(=O)c1cn(-c2ccccc2)nc1-c1ccc(OC)cc1`, the inhibition was 47.5% (active).

As for `C/C(COc1ccccc1)=N\NC(=O)c1nnn(-c2nonc2N)c1CSc1ccccc1`, the inhibition is -2.2% (inactive).

As to `COc1ccc(C(=O)Nn2c(SCC(=O)NC3CCCC3)nc3ccccc3c2=O)cc1`, the inhibition was 12.9% (inactive).

In the case of `O=[N+]([O-])c1ccc(Sc2nnnn2-c2ccccc2)c(Cl)c1`, the inhibition was -1% (inactive).

As to `Cc1nsc(Nc2ccccc2)c1C#N`, the inhibition was 16.5% (inactive).

For `Cn1ncnc1SCc1cn2cccnc2n1`, the inhibition was -16.1% (inactive).

For the compound `Nc1ccc2nc(SCc3ccccc3F)sc2c1`, the inhibition is -8.7% (inactive).

For the compound `CCCC(=O)NC(=S)Nc1cccc(NC(=O)c2ccccc2Cl)c1`, the inhibition was -18.6% (inactive).

For `Cc1oc2ccc(O)c(CN3CCOCC3)c2c1C(=O)c1ccc(Cl)cc1`, the inhibition is 27.5% (inactive).

On to `COc1ccc(/C=N/Nc2nnc(Cc3ccc(OC)c(OC)c3)c(=O)[nH]2)cc1OC`, for which the inhibition is 4.2% (inactive).

On to `CCCOC(=O)Cn1cnc2scc(-c3ccc(OC)cc3)c2c1=O`, for which the inhibition was 41.3% (inactive).

As for `O=C(O)CSCC(=O)N1CCN(S(=O)(=O)c2ccccc2)CC1`, the inhibition was -20.2% (inactive).

On to `CCOC(=O)c1c(C)[nH]c(C(=O)C(C)Cl)c1C` (stereo unspecified), for which the inhibition was 58.6% (active).

Turning to `c1ccc(C2[C@H]3CN(Cc4cccnc4)[C@H](c4ccccc4)C34CC2(c2ccccc2)C4)cc1` (stereo partly specified), the inhibition was -5.1% (inactive).

Regarding `COc1ccc(CN2C(=O)C(C)N(C(=O)c3c(F)cccc3F)c3ccccc32)cc1` (stereo unspecified), the inhibition was 6.5% (inactive).

Take `O=c1[nH]cnc2cc(-c3ccc(Br)cc3)sc12`: the inhibition was -63.3% (inactive).

Take `Cc1ccccc1-n1c(=O)cc(NCc2ccc3c(c2)OCO3)[nH]c1=O`: the inhibition is -1.9% (inactive).

Take `CCOC(=O)CNC(=O)CSc1nnc(NC(=O)c2ccc3c(c2)OCO3)s1`: the inhibition was -31.4% (inactive).

For `CCSc1nnc(NC(=O)c2cccnc2)s1`, the inhibition is -21.5% (inactive).

In the case of `COc1ccc(N/N=C(\C#N)C(N)=O)cc1`, the inhibition is -41.5% (inactive).

With `CC1CCN(C(=O)c2ccccc2NC(=O)c2cccc(S(=O)(=O)N3CCOCC3)c2)CC1`, the inhibition is -2.3% (inactive).

In the case of `Cc1ccc2nc(NCC(=O)NN)nc(-c3ccccc3)c2c1`, the inhibition is -11.2% (inactive).

In the case of `CCc1nc(NCc2ccc3c(c2)OCO3)c2oc3ccccc3c2n1`, the inhibition was 23.2% (inactive).

With `Cc1cc(NC(=O)CSc2nnc(CNC(=O)c3ccc(F)cc3)o2)no1`, the inhibition was -38.1% (inactive).

As to `CCOC(=O)Cc1csc(NC(=O)CSc2ncnc3c2cnn3-c2ccccc2Cl)n1`, the inhibition was -4.7% (inactive).

As for `Cc1ccc(C)c(C(=O)N(C)CC(=O)Nc2ccccc2C(F)(F)F)c1`, the inhibition is 35.4% (inactive).

With `O=C(Nc1ccc(S(=O)(=O)N2CCCCC2)cc1)c1ccncc1`, the inhibition is 9.7% (inactive).

For the compound `CSc1ccc(C(=O)C2CCCN(C(=O)c3ccc(C)nc3)C2)cc1` (stereo unspecified), the inhibition was -25.1% (inactive).

Consider `COc1ccc(-c2coc3c(C)c4oc(=O)c(CCC(=O)O)c(C)c4cc23)cc1`, for which the inhibition is 10.4% (inactive).

As to `C=C1CCC[C@]2(C)C[C@H]3OC(=O)C(CN4CC(C)OC(C)C4)[C@H]3C[C@@H]12` (stereo partly specified), the inhibition was -4.7% (inactive).
